A selection: hits, their analogues and other compounds. The true share with any hit is near 8.1%.
RORg inh: qHTS for inhibitors of ROR gamma transcriptional activity. Nuclear receptor ROR-gamma (Mus musculus), P51450. Drosophila S2 Gal4-RORgamma UAS-luciferase reporter, 20 h. Potency, µM (series often up to 53.6 µM), for the others: top-dose activity change, negative = inhibition, most hits filed as inhibitors. 310,000 compounds, 5.4% hits. AID 2551, 2010; note: % is set by controls: 0 for no effect and ±100 for the full control effect; nearly all actives have a fitted effect of over 60% in size
Target sequence (P51450 whole entry, looked up, the tested form may be a part): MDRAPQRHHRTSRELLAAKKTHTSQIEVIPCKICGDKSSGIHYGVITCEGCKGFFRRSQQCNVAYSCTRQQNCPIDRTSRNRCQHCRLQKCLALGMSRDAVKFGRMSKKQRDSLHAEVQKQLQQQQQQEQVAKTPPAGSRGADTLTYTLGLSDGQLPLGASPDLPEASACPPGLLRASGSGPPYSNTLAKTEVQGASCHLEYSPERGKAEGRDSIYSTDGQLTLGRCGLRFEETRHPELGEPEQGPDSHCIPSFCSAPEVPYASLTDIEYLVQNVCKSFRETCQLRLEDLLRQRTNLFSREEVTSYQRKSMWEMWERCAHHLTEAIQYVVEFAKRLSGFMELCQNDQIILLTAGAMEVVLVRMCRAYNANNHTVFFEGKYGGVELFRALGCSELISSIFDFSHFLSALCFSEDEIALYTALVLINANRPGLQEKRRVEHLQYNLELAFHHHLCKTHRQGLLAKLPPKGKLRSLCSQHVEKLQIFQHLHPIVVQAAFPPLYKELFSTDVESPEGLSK
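A Gal4/UAS one-hybrid system in insect cells: metallothionein-promoter Gal4–ROR gamma fusion plus Photinus luciferase reporter. Copper sulfate 700 uM final, 20 hr ambient incubation, luminescent detection after 10 min with reagent.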
Sfp inh: qHTS Assay for Inhibitors of Bacillus subtilis Sfp phosphopantetheinyl transferase (PPTase) | Potency, µM, for inactives: largest response in the series, negative = inhibition, usual class: inhibitors | 310,000 compounds, 3.5% hits | Biochemical Sfp PPTase activity, qHTS;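 note: the enzyme is Sfp with the accession as filed and its product quenches rhodamine fluorescence; 0% = enzyme reaction without inhibitor and -100% = no enzyme wells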
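Reaction rates are the 30-min fluorescence difference (ex 525, em 598 nm) in wells containing 15 nM Sfp, 5 uM rhodamine-CoA and 12.5 uM BHQ-2-YbbR at pH 7.6 with 10 mM MgCl2.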
PINK1 modulator: A Quantitative High throughput Screen to Identify Chemical Modulators of PINK1 Expression; Potency, µM (highest dose often 76.6 µM), for the others: at the highest dose activation (PINK1 increase), hits mostly activators; PINK1 immunofluorescence, high-content cytometry, 24 h; AID 624263, 2012; 410,000 compounds, 0.2% hits; active = well fitted activation curve with a large enough effect; inconclusive = small, poorly fitted or top-dose-only effect; cell line not stated here; note: % of control where 0% means no effect; nearly all actives have a fitted effect of over 65% in size
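Cells are seeded, rested 12 hours, then given compound at five concentrations or DMSO for 24 hours. After fixation, blocking and antibody staining, PINK1 amount and mitochondrial localization are scored; CCCP serves as control.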
Epigenetic reg: Quantitative High-Throughput Screen for Regulators of Epigenetic Control | Potency, µM (series often up to 53.9 µM), inactives show at the top dose GFP activation, hits mostly activators | 280,000 compounds, 0.2% hits | murine LDR cells, GFP reporter derepression, 30 h | AID 1865, 2009; note: % of control where 0% means no effect; nearly all actives have a fitted effect of over 60% in size
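Murine LDR cells carrying a silenced, genomically integrated CMV-driven GFP reporter were exposed to compound for 30 hours at 37 C. After PBS washes, GFP-positive cells (20–120 um objects) were counted by laser-scanning microplate cytometry.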
ClpP mod: qHTS Assay for Activators of ClpP. 340,000 compounds, 1.9% hits. Potency, µM (series often up to 57.5 µM), for inactives: at the highest dose activity change, negative = active. purified B. subtilis ClpP, FRET peptide cleavage, 20 min. AID 651965, 2013; active = well fitted falling curve with a large enough effect; inconclusive = small, poorly fitted or top-dose-only effect; inactive = no such curve, though single readings can be large or run the other way; note: the source files actives as falling curves though it sought activators and does not explain the sign; nearly all actives have a fitted effect of over 65% in size
Target sequence (P80244 whole entry, looked up): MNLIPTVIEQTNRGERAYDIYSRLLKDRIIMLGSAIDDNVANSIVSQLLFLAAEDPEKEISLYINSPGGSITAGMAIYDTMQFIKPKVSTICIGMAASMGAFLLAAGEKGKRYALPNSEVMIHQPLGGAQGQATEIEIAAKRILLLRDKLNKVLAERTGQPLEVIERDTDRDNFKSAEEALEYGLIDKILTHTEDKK
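FRET quenching reversal measured ClpP activation: 10 microg/mL B. subtilis ClpP at pH 8 with the FRET-FV decapeptide, read at 430 nm after 320 nm excitation. The 20-min minus 0-min signal was scaled between DMSO/no-enzyme wells and ADEP (5.8 microM final).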
Gal4-VP16 FLuc: VP16 counterscreen qHTS for inhibitors of ROR gamma transcriptional activity. Potency, µM (titrated, usually from 53.6 µM), inactives show top-dose activity, negative = inhibition, hits mostly inhibitors. 310,000 compounds, 3.5% hits. Drosophila S2 Gal4-VP16 UAS-luciferase, luminescence, 20 h. AID 2546, 2010;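 note: Gal4-VP16 expression switched on by copper sulfate through the metallothionein promoter; % is set by controls: 0 for no effect and ±100 for the full control effect; nearly all actives have a fitted effect of over 50% in size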
* = called active by the depositor; ? = inconclusive; . = no result given; ! = not active in a repeat; [ ] = remark or other dose. Unless noted, calls come from the whole dose curve; as a rule, active = well fitted curve in the direction sought with a large enough effect; inconclusive = small, poorly fitted or top-dose-only effect, or another doubt; inactive = no such curve, though single readings can be large; an effect the other way counts as inactive or inconclusive. Potency is the fitted concentration of half-maximal effect.

SMILES | RORg inh | Sfp inh | PINK1 modulator | Epigenetic reg | ClpP mod | Gal4-VP16 FLuc
O=C(CSc1nnc(-c2ccc(F)cc2)o1)N1CCCc2ccccc21 | . | . | 0% | 2% | -4% | .
COc1ccc(-c2cnc(C)o2)cc1S(=O)(=O)Nc1ccc(OC(F)(F)F)cc1 | . | . | 2% | -3% | -4% | .
O=C(c1ccc(F)cc1)N1CCC(C(=O)N(Cc2ccccc2)c2ccccc2)CC1 | . | . | -1% | . | -1% | .
Cc1ccc(-c2nc3sccn3c2Nc2ccc(C)c(C)c2)cc1 | . | . | 0% | -2% | -3% | .
COc1ccc2nc(NC(=O)c3ccccc3O)sc2c1 | 7.1µM* | 7% | 0% | . | ? | ?
CCCN1C(=O)/C(=C/c2ccc(N3CCOCC3)cc2)NC1=S | 4µM* | 7% | 10% | 1% | 1% | 7.9µM*
Oc1ccc(/C=N/NC(=S)Nc2cccnc2)c(O)c1O | -35% | 3.5µM* | -1% | 0% | . | -11%
COc1ccc2oc(-c3ccc(NC(=O)c4ccc(Cl)cc4Cl)cc3)nc2c1 | . | . | 1% | -1% | 35µM* | .
COc1ccc(C(=O)Oc2c(CN3CCOCC3)cc(Cl)c3cccnc23)cc1OC | . | . | -1% | . | -2% | .
CC(C)C[C@@H](CC(=O)N[C@@H](CCC(=O)O)CC(=O)O)NC(=O)[C@@H]1CCCC[C@H]1NC(=O)C[C@@H](NC(=O)C[C@H](Cc1ccccc1)NC(=O)[C@@H]1CCCC[C@H]1N)C(C)C | 3% | 5% | . | 0% | . | 8%
Oc1ccc(Br)cc1-c1nc2cnccn2c1NC1CCCC1 | 22µM* | -4% | -3% | 3% | -23% | ?
O=C(Cn1c(=O)n(-c2ccc(F)c(Cl)c2)c(=O)c2sc3ccccc3c21)NC1CCCC1 | . | . | 2% | -4% | ? | .
Cn1c(N/N=C/c2cc3ccccc3nc2Cl)nc2ccccc21 | 1.1µM* | 79µM* | 35µM* | ? | 2% | 1.3µM*
COC(=O)NC(c1cccc(C)c1)C(C(C)=O)C(=O)OC (stereo unspecified) | -1%[10 µM] | 9% | . | 0%[10.1 µM] | . | -8%[10 µM]
CNc1ccc(/C=C/c2ccnc3ccccc23)cc1 | . | . | 2% | . | 1% | .
O=C(Cc1ccccc1)NC1CC(=O)N(c2ccccc2)C1 (stereo unspecified) | . | . | 1% | 5% | 0% | .
Cc1c(N=NC2=C(O)CC(C)(C)CC2=O)c(=O)n(-c2ccccc2)n1C | -1% | 40µM* | 2% | 1% | . | -3%
Cc1nc(NCC(=O)c2c[nH]c3ccccc23)sc1C | . | . | 0% | . | -16% | .
Cc1ccc(OCCNC(=O)/C=C/c2ccco2)cc1C | 11% | 10µM* | 1% | -1% | -3% | -3%
COc1ccccc1C(=O)Nc1nc2cc3c(cc2s1)OCCO3 | ? | -4% | 2% | 1% | 4% | ?
O=C(NC(=S)N1CCc2ccccc21)c1ccccc1Br | 0.1µM* | -27% | 13% | ? | -4% | 0.89µM*
O=C(CCOc1ccccc1)NO | . | . | 2% | . | -1% | .
O=C1C=C(NCCc2cc(Br)c(O)c(Br)c2)C(=O)c2ncccc21 | . | . | ? | . | -13% | .
Cc1ccc(C2N(C)c3ccccc3-c3nc4ccccc4n32)o1 (stereo unspecified) | 10µM* | -4% | 3%[38.3 µM] | -1% | -17% | -16%
O=C(C[n+]1cccc2cccc(O)c21)c1ccccc1 | . | . | . | . | -3% | .
SMILES | RORg inh | Sfp inh | PINK1 modulator | Epigenetic reg | ClpP mod | Gal4-VP16 FLuc
COc1ccc(Cn2nnnc2C(c2cc3cc(C)ccc3[nH]c2=O)N2CCOCC2)cc1 (stereo unspecified) | 0% | ? | -1%[38.3 µM] | -1% | -27% | -26%
O=C(NCc1ccccc1)c1ccc(NC(=O)N2CCSc3ncccc32)cc1 | . | . | 2% | 3% | 32µM* | .
Cc1ccc(C(=O)c2oc3ccccc3c2NC(=O)COc2ccc(C(C)(C)C)cc2)cc1 | . | . | 1% | 0% | -1% | .
COc1cc2c3c(c1)c(N=NC(N)=S)c(O)n3C(C)(C)C=C2C | 2µM* | -2% | 11% | 1% | . | 4.5µM*
CN(C)CCCNCCCN | -3% | . | . | . | . | -6%
CCc1ccc(CN2CCC(n3nccc3NC(=O)C3CCCC3)CC2)cc1 | 30% | 1% | -1% | . | 28µM* | -7%
CCSC(=O)N1CCN(/[N+]([O-])=N/Oc2ccc([N+](=O)[O-])cc2[N+](=O)[O-])CC1 | . | . | 5% | . | . | .
CCOc1ccc(NC(=O)CN(Cc2ccccc2)S(=O)(=O)c2ccc3nc(C)sc3c2)cc1 | . | . | -2% | 2% | -5% | .
Cc1cc(/C=C2\NC(=S)N(C)C2=O)ccc1N1CCCC1 | 3.5µM* | 0% | ? | ? | . | ?
CCN(Cc1nc2ccccc2c(=O)[nH]1)Cc1nc2cc(OC)c(OC)cc2c(=O)[nH]1 | 1.3µM* | 20% | 0% | 8% | -6% | 2.2µM*
CCCC(=O)NC(=S)Nc1ccccc1C(F)(F)F | 7.9µM* | 9% | 6% | -2% | 1% | ?
O=C1c2cccc(O)c2C(=O)c2c(O)cccc21 | ? | 28µM*! | 0% | 1% | . | -12%
CCc1ccc2c(CN(CC)Cc3nc4ccccc4c(=O)[nH]3)cc(=O)oc2c1 | 8.9µM* | -21% | 0% | 1% | -4% | ?
COCCn1c(C)cc(O)c(C(c2ccc(Cl)cc2)N2CCCCC2)c1=O (stereo unspecified) | . | . | 0% | -1% | -1% | .
CC(=O)c1cccc(NC(=S)NCCC2=CCCCC2)c1 | 7.1µM* | 9% | 1% | 0% | 0% | 7.1µM*
CCCCNC(=S)NC(=O)c1ccccc1Br | 7.9µM* | 14% | 2% | -1% | 0% | 11µM*
CCOc1ccccc1Nc1nc(-c2sc(NC(=O)c3ccc([N+](=O)[O-])cc3)nc2C)cs1 | 6.3µM* | -2% | . | 0% | . | ?
COCCC(=O)N1CCc2c([nH]c3ccccc23)C1C(C)(C)C (stereo unspecified) | 0% | 23% | 0% | 2% | . | 4%
CCc1ccc(C(=O)/C=C/c2ccc([N+](=O)[O-])o2)cc1 | ? | -6% | 3% | ? | 1% | 8.9µM*
